# ADAM17 inh = inhibits human ADAM17; P78536; recombinant ADAM17, EDANS/DABCYL FRET peptide cleavage; inhibition, % at 6.95 µM; hit rate 0.83% among 370,000;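 active = inhibition above the mean of compounds lying between control limits plus 3 SD, set per campaign, cut at about 8.5% in these data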;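 note: 0% = DMSO-only wells as the low control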
# ADAM10 inh = inhibitors of human ADAM10; recombinant ADAM10, EDANS/DABCYL FRET peptide cleavage, 3 h; O14672; AID 720582; hit rate 0.62% among 370,000; inhibition, % at 7 µM;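 active = inhibition above a per-campaign cutoff equal to the mean of compounds falling between control-based bounds plus 3 SD, cut at about 20% in these data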;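 note: 0% = DMSO wells while the 100% control is not disclosed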
# Target sequence (O14672 214-748 limits assumed): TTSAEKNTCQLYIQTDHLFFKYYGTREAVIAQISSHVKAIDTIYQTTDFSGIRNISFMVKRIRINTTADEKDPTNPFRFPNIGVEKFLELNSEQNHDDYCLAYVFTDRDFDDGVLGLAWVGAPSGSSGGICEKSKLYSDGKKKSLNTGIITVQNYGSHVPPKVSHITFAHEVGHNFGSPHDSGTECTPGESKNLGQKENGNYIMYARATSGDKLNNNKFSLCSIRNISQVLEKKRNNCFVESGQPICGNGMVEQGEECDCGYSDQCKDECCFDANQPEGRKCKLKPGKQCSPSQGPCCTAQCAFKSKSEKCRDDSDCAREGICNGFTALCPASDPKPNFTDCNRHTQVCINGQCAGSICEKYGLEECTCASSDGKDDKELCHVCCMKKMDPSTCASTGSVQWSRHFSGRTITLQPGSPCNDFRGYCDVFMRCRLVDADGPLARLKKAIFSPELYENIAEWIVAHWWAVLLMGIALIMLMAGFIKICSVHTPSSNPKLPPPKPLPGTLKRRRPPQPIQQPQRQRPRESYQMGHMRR
# GC-B act = GC-B (human) receptor activation | hit rate 0.11% among 370,000 | HEK293-GC-B cells, CNP EC30, cGMP TR-FRET; 0% at EC30 CNP, 100% saturating CNP | P20594 | activation, % at 10 µM;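 active = activation at 10 µM reaching about 35% in either raw or pattern-adjusted values, limit read from the data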
# FAS-TE inh = FAS thioesterase (human) inhibition; recombinant FAS-TE, OMFH fluorogenic substrate, fluorescence endpoint; AID 602261; hit rate 0.67% among 360,000; P49327; inhibition, % at 15 µM;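 active = compounds whose normalised, plate-corrected inhibition of enzyme fluorescence in the single-dose primary screen is 50% or more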;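 note: 0% = DMSO with enzyme and 100% = substrate without enzyme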
# GC-A act = GC-A (human) enzyme activation | P16066 | HEK293 GC-A cells, cGMP TR-FRET, EC30 ANP; 0% at EC30 ANP, 100% saturating ANP | activation, % at 10 µM | hit rate 0.14% among 370,000 | AID 1671463; in the data active = activation above about 40%
# ADAM10 confirm = confirmation of inhibitors of human ADAM10 | inhibition, % at 6.95 µM | shares compounds with ADAM10 inh | ADAM10 QFRET peptide cleavage, EDANS fluorescence | hit rate 1% among 2,100;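 active = inhibition above about 20% chosen separately for each screening run, limit read from the data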;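 note: 0% = DMSO wells and 100% = marimastat wells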
# ADAM17 ctr = inhibits human ADAM17 in ADAM10 exosite counter-screen | shares compounds with ADAM10 inh | ADAM17 QFRET peptide cleavage, EDANS fluorescence | inhibition, % at 6.95 µM | hit rate 0.5% among 2,100;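 active = mean triplicate inhibition above the solvent-only control wells' mean plus 3 SD, cut at about 12% in these data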;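 note: 0% = DMSO wells and 100% = marimastat wells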
# ADAM10 ctr = inhibits human ADAM10 in ADAM17 exosite counter-screen | shares compounds with ADAM17 inh | recombinant ADAM10, EDANS/DABCYL FRET peptide cleavage, 3 h | inhibition, % at 6.95 µM | hit rate 47% among 2,900;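 active = mean inhibition over the triplicate runs exceeds the activity threshold set in the earlier primary screen, cut at about 20% in these data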;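 note: 0% = DMSO wells and 100% = marimastat wells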
# ADAM17 confirm = human ADAM17 inhibition, confirmation. shares compounds with ADAM17 inh. recombinant ADAM17, EDANS/DABCYL QFRET peptide cleavage. inhibition, % at 6.95 µM. hit rate 65% among 2,900;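 active = mean inhibition across replicates above the hit cutoff set in the primary screen, cut at about 8.5% in these data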;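 note: 0% = DMSO wells and 100% = marimastat wells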
# Numbers without * were called inactive; x = no result given. A selection: hits, their analogues and other compounds. The true share with any hit is near 2%.
SMILES,ADAM17 inh,ADAM10 inh,GC-B act,FAS-TE inh,GC-A act,ADAM10 confirm,ADAM17 ctr,ADAM10 ctr,ADAM17 confirm
C#Cc1cccc(OCC(C)CN2CCC(C(O)(c3ccccc3)c3ccccc3)CC2)c1 (centres undefined),8,15,0,x,-15,x,x,x,x
O=c1c(O)c(-c2ccc(O)cc2)oc2cc(O)cc(O)c12,8.9*,21*,0,0,-2,-2,0,-5,3
O=C1NC(Cc2ccccc2)c2nc3cc(F)ccc3c(=O)n2-c2cc(Cl)ccc21 (centres undefined),-2,1,1,x,-4,x,x,x,x
CC(=O)N1CCCN(C(=O)C2CCN(c3ncnc4c3sc3cccc(F)c34)CC2)CC1,-20,-67,-1,x,1,x,x,x,x
C[C@H]1[C@H](NC(=O)c2ccc(C(F)(F)F)cc2)CC[C@@]23CCCN2C(=O)CCC[C@@H]13,1,1,-2,x,-1,x,x,x,x
CCCCNC(=O)C[C@H]1C[C@@]2(C(=O)OCC)CCCC3=C2N(CCC3)C1=O,0,1,8,x,3,x,x,x,x
O=C(C[C@H]1C[C@H](C(=O)N2CCOCC2)[C@@]2(CCC3CCCC3)c3[nH]c4cc(-c5ccco5)ccc4c3CCN2C1=O)NCC12CC3CC(CC(C3)C1)C2,-32,-101,2,30,-1,x,x,x,x
COc1ccc(C(CCOC(=O)Oc2ccccc2)c2cc(OC)c(OC)c(OC)c2)cc1 (centres undefined),2,11,4,x,1,x,x,x,x
Cc1ccc(NC(=O)c2c(C(F)(F)F)nn(C)c2SCc2cccc(C(F)(F)F)c2)cc1C,14*,37*,-5,14,-3,7,2,45*,25*
C=CCC[C@H](Cc1ccc(F)cc1)C(=O)OC[C@H](Cc1c[nH]c2ccccc12)NC(=O)[C@@H](CC=C)CC(=O)N[C@H](CO)Cc1ccccc1,12*,30*,-1,35,-11,13,3,38*,22*
C/C(=N/Nc1ccc([N+](=O)[O-])cc1)c1ccc(C)cc1C,9.6*,23*,-4,48,3,7,3,19,15*
O=S1(=O)c2ccc(Br)cc2OC[C@H](Cc2ccccc2)N1Cc1cn(Cc2ccc(Br)cc2)nn1,3,-3,12,x,1,x,x,x,x
Cc1ccc(S(=O)(=O)N(CC(=O)Nc2ccc(Cl)c([N+](=O)[O-])c2)C2CCCCC2)cc1,14*,25*,-2,43,-4,10,2,25*,14*
Cc1ccc(S(=O)(=O)N(Cc2ccc(Cl)cc2)c2ccccc2C(=O)NCc2ccco2)cc1,11*,22*,-8,37,-11,6,2,19,12*
COC(=O)[C@@]12CCCCC3=C1N(CCC3)C(=O)[C@H]2CC(=O)N1CCCC1,-2,-2,-1,x,4,x,x,x,x
Cc1cccc(NC(=O)Cn2c(=O)n(CCc3c[nH]c4ccccc34)c(=O)c3cccnc32)c1,10*,20*,-3,x,-3,7,3,27*,17*
Cc1cc(C)c(CN2CCN(C(=O)Cn3cnc4c(NCc5ccccc5)ncnc43)CC2)c(C)c1,16*,28*,-2,14,2,3,1,29*,14*
COc1cc(O)c(CC=C(C)C)c(O)c1C(=O)CCc1ccc(O)cc1,12*,24*,8,-49,-4,10,2,52*,26*
Cc1ccc(N(CC(=O)NCCc2ccc(F)cc2)S(=O)(=O)c2ccc(Cl)c([N+](=O)[O-])c2)c(C)c1,12*,26*,-15,32,-27,11,2,29*,15*
